Mito fusion act – qHTS Assay for Small Molecule Inhibitors of Mitochondrial Division or Activators of Mitochondrial Fusion. S. cerevisiae fusion-defective mutant growth rescue, CellTiterGlo 48 h. Potency, µM (series often up to 46.1 µM), without a hit: at the top dose growth rescue (activation), usual class: activators. 320,000 compounds, 0.23% hits. AID 485298, 2010; also: % of control where 0% means no effect; nearly all actives have a fitted effect of over 45% in size
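Luminescent cell viability in 1536-well qHTS format served as the measure of rescued growth in ts fusion-mutant S. cerevisiae cultured on non-fermentable YPEG for 48 hours at 37C.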
aSyn yeast inh – qHTS of alpha-syn Inhibitors | Yeast expressing alpha-synuclein, growth rescue, BacTiter-Glo, 24 h | 370,000 compounds, 0.14% hits | Potency, µM (series often up to 46.1 µM), without a hit: at the highest dose growth rescue (activation), most hits filed as activators; also: % of control where 0% means no effect; nearly all actives have a fitted effect of over 65% in size
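Rescue of yeast growth: cells expressing toxic alpha-synuclein, induced in galactose at OD600 0.02, incubated with compound 24 h at 30 C. ATP luminescence quantified growth; inhibitors of toxicity appear as activators.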
TDP-43 yeast inh – qHTS of TDP-43 Inhibitors | TDP-43 expressing yeast growth rescue, BacTiter-Glo, 24 h | Potency, µM (top dose mostly 46.1 µM), for the others: top-dose growth rescue (activation), most hits filed as activators | 410,000 compounds, 1.8% hits | AID 652104, 2013; also: % of control where 0% means no effect; nearly all actives have a fitted effect of over 50% in size
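In this qHTS, compounds that restore growth of yeast expressing TDP-43 appear as activators. Cells (OD600=0.02, galactose medium, raffinose-pregrown) are incubated with compound 24 hr at 30 deg C and growth is quantified by BacTiter-Glo.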
Abeta yeast res – qHTS for compounds that reverse cellular toxicity of Amyloid beta (A-beta) peptide in yeast: Primary Screen | Potency, µM (series often up to 46.1 µM), usual class: activators | AID 1347071, 2019 | yeast expressing A-beta42, growth rescue, OD600, 48 h; response scale: 0% DMSO, 100% iron-clioquinol control | 410,000 compounds, 0.063% hits; also: nearly all actives have a fitted effect of over 55% in size
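Growth rescue measured by 600 nm absorbance after 48 h yeast culture at 30 C with compound. Values normalized between DMSO and an equimolar ferric chloride plus clioquinol control.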
FUS suppressor – qHTS for Suppressors of FUS Proteinopathy: Primary screen using FUS-linked yeast assay | S. cerevisiae FUS-expressing, growth rescue, OD600, 24 h | Potency, µM (top dose mostly 76.6 µM), usual class: activators | 390,000 compounds, 0.24% hits | AID 1347120, 2019;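 also: plate controls were DMSO vehicle for no effect and reference control for full effect; nearly all actives have a fitted effect of over 55% in size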
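Compound concentration series was pinned onto galactose-induced FUS-expressing yeast seeded at OD 0.005. Plates sat 24hr at 30C; absorbance at 600 nm gave growth. DMSO served as background control.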
AT treatment – qHTS Assay for Identifying a Potential Treatment of Ataxia-Telangiectasia. F2112 A-T fibroblasts, KAP-1 phosphorylation AlphaLISA; neocarzinostatin DNA damage 30 min before lysis. Potency, µM (titrated, usually from 57.5 µM), inactives show at the top dose activation, actives largely listed as activators. 320,000 compounds, 0.19% hits. AID 485349, 2010; also: % of control where 0% means no effect; nearly all actives have a fitted effect of over 45% in size
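hTERT-immortalized A-T patient fibroblasts (F2112), 500 cells/well in OPTI-MEM, 1% FBS, got compounds for 60 min, then NCS for 30 min at 37C. Lysates were then assayed for phospho-KAP-1 by AlphaLISA (anti-pKAP1 donor, anti-KAP1 acceptor beads), 6 hr at 25C.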
* marks the source's active call; other numbers are inactive results; i = inactive; ? = inconclusive; . = not tested or not shown; [ ] = dose if it differs, or a comment. Sampled rows, rich in hits. Any-hit rate of the full collection: about 2.4%. Calls follow the shape of the dose curve; as a rule, active = well fitted curve in the direction sought with a large enough effect; inconclusive = small, poorly fitted or top-dose-only effect, or another doubt; inactive = no such curve, though single readings can be large; an effect the other way counts as inactive or inconclusive. Potency is read from the fitted curve at half-maximal effect.

SMILES	Mito fusion act	aSyn yeast inh	TDP-43 yeast inh	Abeta yeast res	FUS suppressor	AT treatment
O=C(NCc1ccccc1Br)c1ccc2c(c1)nc1n2CCOC1	.	.	10%	i	i	.
CCOC(=O)C1CCN(S(=O)(=O)c2ccc(Br)c(OCC)c2)CC1	-1%	7%	-5%	i	5.6µM*	6%
CCc1nc(N2CCCC(C)C2)c2oc3ccccc3c2n1 (stereo not drawn)	13%	-13%	-11%	i	i	40µM*
COc1ccc(NC(C)(C)c2nnnn2-c2c(C)cccc2C)cc1	14%	11%	13µM*	i	i	-8%
Cc1ccc(NC(=O)CSc2nnc(-c3cccnc3)n2Cc2ccco2)cc1C	.	.	.	.	i	.
CC(=O)Nc1c(C(=O)c2ccccc2)oc2ccccc12	5%	.	7.9µM*	i	i	-1%
Cc1cccc(Nc2nnc(SCC(=O)c3ccc(Br)s3)s2)c1C	?	21%	25µM*	?	i	2%
O=C(NCc1ccco1)c1ccc(N2CCCCC2)c([N+](=O)[O-])c1	11%	6%	?	i	i	0%
CCOC(=O)c1sc2ncnc(NCc3ccco3)c2c1C	-2%	3%	20µM*	?	i	-4%
CCN(c1ccccc1)C(CNS(=O)(=O)c1ccccc1)c1ccccc1 (stereo not drawn)	.	.	18µM*	i	i	.
CCc1ccc(N(CC)C(=O)Cn2c(=O)oc3ccccc32)cc1	.	.	22%	i	i	.
COc1ccc(-n2c(=O)c3ccc(C(=O)NCc4ccc(C)cc4)cc3n(Cc3ccc(F)cc3Cl)c2=O)cc1	.	2%	20%	i	i	.
COc1ccc2c(c1)c1c(c(=O)n(-c3ccccc3)c(=O)n1CC(=O)Nc1ccc(C)c(C)c1)n2C	.	.	8%	i	i	.
COC(=O)c1cc(C(c2ccccc2O)C2CCC(C)(C)O2)n2ccccc12 (stereo not drawn)	.	.	.	.	i	.
COc1cccc(N2CCN(C(=O)c3cc4c(=O)n(Cc5ccco5)ccc4nc3C)CC2)c1	.	.	-16%	i	?	.
CNC(=S)NNC(=O)c1ccc(=O)n(Cc2ccc(Cl)cc2Cl)c1	5%	-5%	-14%	i	i	-7%
COc1cc(OC)cc(C(=O)NCC(c2cccs2)S(=O)(=O)c2ccc(F)c(C)c2)c1 (stereo not drawn)	.	.	10%	i	i	.
Cc1ccc(S(=O)(=O)CCC(=O)c2ccc(O)cc2O)cc1	-9%	7%	14µM*	i	i	-1%
Cn1nccc1-c1coc2c(C(=O)NCC3CCOCC3)cccc12	.	-10%	13%	i	i	.
COc1ccccc1-c1cc2nc(C)c(CCC(=O)Nc3ccc(Br)c(C)c3)c(C)n2n1	.	.	?	?	i	.
Cc1ccc(-c2csc3nc[nH]c(=S)c23)cc1C	11%	?	25µM*	?	i	-4%
Clc1ccc(CSc2nnc(CNc3cccc(Cl)c3)o2)cc1	?	8.9µM*	-29%	i	i	7%
c1ccc(Cn2c(SCC3CCCCC3)nnc2-c2cccnc2)cc1	.	.	.	.	i	.
C[C@@]12C(=O)Nc3ccc(Cl)cc3C(=O)N1[C@H]1c3ccccc3OC[C@@H]1[C@@H]2c1ccccc1	-20%	-2%	-47%	i	28µM*	1%
O=C(NCc1ccccc1)C1CCN(S(=O)(=O)Cc2ccccc2)CC1	.	.	3%	i	i	.
SMILES	Mito fusion act	aSyn yeast inh	TDP-43 yeast inh	Abeta yeast res	FUS suppressor	AT treatment
Cc1ccc(C(C)NC(=S)NC2CCCCC2)c(C)c1 (stereo not drawn)	-7%	-25%	20%	11µM*	i	-1%
Cc1ccc(NC(=S)c2nc3ccccc3[nH]2)c(C)c1	16%	-4%	18µM*	?	i	0%
COc1ccc2c(=O)c(-c3ccccc3)c(C)oc2c1	5%	6%	11µM*	i	i	4%
N/C(Cc1ccc([N+](=O)[O-])cc1)=N\OC(=O)c1ccc([N+](=O)[O-])cc1	0%	0%	18µM*	i	.	5%
Cc1ccc2nc(N(Cc3cccnc3)C(=O)C3CCCCC3)sc2c1	.	.	5.6µM*	i	i	.
COc1ccc(-c2csc(-c3cccnc3)n2)cc1C	0%	15%	16µM*	i	i	-3%[11.5 µM]
COc1cccc2c1C(=O)c1c(O)c3c(c(O)c1C2=O)C[C@@](O)(C(=O)CO)C[C@@H]3OC1CC(N)C(O)C(C)O1 (stereo partly drawn)	.	?	-6%	i	.	.
CC(=O)Oc1ccc2c3c(c(=O)oc2c1)CCCC3	1%	6%	?	?	i	-2%
CCC(Oc1ccccc1)C(=O)Nc1ccc(OCc2cc(=O)n3ccc(C)cc3n2)cc1 (stereo not drawn)	.	.	17%	i	i	.
COc1ccc2c(c1)CC/C(=C\c1ccc(C)o1)C2=O	6%	-1%	18µM*	i	i	7%
Cc1cc(=O)n2c(C(=O)Nc3ccc(C)c(Cl)c3)c(C(=O)Nc3ccccc3)sc2n1	.	.	16%	i	i	.
Cc1ccc2oc(-c3cccc(N)c3)nc2c1	15%	-3%	13µM*	i	i	5%
CCc1ccc(NC2CC(=O)N(CCc3ccc(OC)c(OC)c3)C2=O)cc1 (stereo not drawn)	-12%	-6%	18µM*	i	i	-6%
Cc1ccc(C)c(S(=O)(=O)N(C(=O)c2ccncc2)c2ccc(OC(=O)c3ccncc3)cc2)c1	10%	?	3%	i	i	-1%
CCCCNC(=O)C1(C)CCN1C(=O)c1ccc2c(c1)C(C)(C)CCC2(C)C (stereo not drawn)	.	1%	10%	i	i	.
O=C1C=C(c2ccc(OC(F)(F)F)cc2)C[C@@H](c2ccc(F)cc2)C1	23%	-7%	14µM*	?	i	26%
CCCCCCC/C=C(\C)[C@@H](O)[C@@H](C)C(=O)N1CCC[C@@H]1C(=O)O	.	.	.	.	i	.
C#CCSc1nc2ccccc2c(=O)n1CC=C	.	5%	.	.	.	.
S=C(NCCSCc1ccccc1Cl)Nc1ccccc1	10%	17%	13µM*	i	i	-6%
O=C(Nc1ccc(Cl)cc1Cl)c1csc(-c2cccnc2)n1	13%	-3%	9%	i	i	40µM*
O=C(CSc1nccc(-c2cccs2)n1)Nc1cccc(Cl)c1	29%	3%	14µM*	i	i	11%
CCCCOCCCNC(=O)C[C@H]1C[C@@]2(C(=O)OC)C(=C[C@H](C3CCCC3)O[C@@H]2C)N(Cc2cccc3ccccc23)C1=O	.	.	.	.	8.9µM*	.
Cc1nn(-c2ccccc2)c(OC(=O)c2cccs2)c1S(=O)(=O)c1ccccc1	1%	3%	6%	i	i	-1%

Bioassay records as filed in PubChem BioAssay.
